Calls of active or inactive are those of the source. The call rests on the fitted dose curve; in most records, active means well fitted curve in the direction sought with a large enough effect; inactive means no such curve, though single readings can be large or run the other way.
Assay: qHTS Assay for Agonists of the Relaxin Receptor RXFP1: V1B SAR
Details: HEK293 V1B cells, cAMP TR-FRET, 30 min; series mostly up to 78.1 µM
Source text: The relaxin hormone is involved in the variety of biological functions in normal tissues and diseases. The role of relaxin is well-established in female reproduction and parturition, mammary gland and endometrial development, maintenance of myometrial quiescence during pregnancy. Relaxin signaling through its G protein-coupled receptor (GPCR) RXFP1 results in ECM remodeling through regulation of collagen deposition, cell invasiveness, proliferation and overall tissue homeostasis. […] Recombinant human relaxin (rhRlx) is currently being tested in clinical trials as a protective agent in congestive heart failure, in treating severe preeclampsia, and as an anti-fibrotic agent in systemic sclerosis. Upon relaxin binding RXFP1 activation leads to the activation of adenylate cyclase (AC) via Gs. cAMP will activate PKA, which phosphorylates many signaling proteins. Thus, detection of cAMP increase is an easy and reliable indication of relaxin receptor activation. To screen for agonists of the relaxin receptor, a HEK293T cell line stably transfected with RXFP1 was used. RXFP1 activation was assayed by changes in cAMP levels as detected with a time-resolved fluorescence energy transfer (TR-FRET) cAMP detection kit. This assay measures activation of a cell expressing V1B, another GPCR targeted by relaxin, to determine the selectivity of compounds for RXFP1. NIH Chemical Genomics Center [NCGC] NIH Molecular Libraries Probe Production Centers Network [MLPCN] MLPCN Grant: R03 MH085705-01A1 Assay Submitter (PI): Alexander Agoulnik
This is a cell-based assay for cAMP second messenger response to screen for agonists of the RXFP2 receptor. The assay was conducted in the presence of a PDE4 inhibitor (Ro 20174). The cells were lysed and the cAMP levels were measured with a TR-FRET cAMP kit. Presence of cAMP in the cell lysate disrupts binding between the cryptate-labeled anti-cAMP and d2-labeled cAMP pair, leading to a decrease in the TR-FRET signal. Data were normalized to the controls for basal activity (buffer only) and 100% activity (29 nM porcine relaxin). The EC50 values were determined from concentration-response data modeled with the standard Hill equation 1536-well assay protocol for the HEK293 V1B cAMP assay: (1) Add 3 ul HEK293 RXFP2 cell culture. 2000 cells/well in DMEM/F12, 10% FBS, 1x Pen/Strep (dispensed offline with MultiDrop Combi). (2) Incubate 16-24 hr at 37C, 5% CO2. (3) Add 1 ul 400uM Ro20174 in DPBS, 0.05% BSA, 0.005% Tween 20. (3) Add 23 nl compounds in DMSO solution. Final concentration was 0.5 - 58 uM. (4) Incubate 30 min at 37C, 5% CO2. (5) Add 1 ul cAMP-d2 in lysis buffer (HTRF cAMP HiRange kit, CisBio). (6) Add 1 ul anti-cAMP antibody-cryptate in lysis buffer (HTRF cAMP HiRange kit, CisBio). (7) Incubate 30 min at room temperature. (6) Detect the assay plate in a ViewLux plate reader (PerkinElmer) with Ex=320 nm, Em1=615 nm and Em2=665 nm. Keywords: relaxin, RXFP1, RXFP2, G-protein coupled receptor, cAMP, agonist, high throughput screening, MLSMR, MLSCN, NIH Roadmap, qHTS and NCGC

outcome, inactive:
CCC(CC)C(=O)Nc1ccccc1C(=O)Nc1cccc(C(F)(F)F)c1
O=C(Nc1cccc(-c2ccccc2)c1)c1ccccc1NC(=O)C1CCCCC1
COc1ccccc1C(=O)N(C)c1ccccc1C(=O)N(C)c1cccc(C(F)(F)F)c1
CC(C)Oc1ccccc1C(=O)Nc1ccccc1C(=O)Nc1cccc(C(F)(F)F)c1
O=C(Nc1ccc(C(F)(F)F)cc1)c1ccccc1NC(=O)C1CCCCC1
COc1cccc(NC(=O)c2ccccc2NC(=O)C2CCCCC2)c1
COc1ccc(C(=O)Nc2ccccc2C(=O)Nc2cccc(C(F)(F)F)c2)cc1
O=C(Nc1ccccc1C(=O)Nc1cccc(C(F)(F)F)c1)c1cccnc1
O=C(Nc1cccc(SC(F)(F)F)c1)c1ccccc1NC(=O)C1CCCCC1
COc1ccccc1Nc1ccccc1C(=O)Nc1cccc(C(F)(F)F)c1
Cc1ccccc1NC(=O)c1ccccc1NC(=O)C1CCCCC1
CCSc1ccccc1C(=O)Nc1ccccc1C(=O)Nc1cccc(S(=O)(=O)C(F)(F)F)c1
O=C(Nc1cccc(C(F)(F)F)c1)c1ccccc1NC(=O)C1CCC1
COCCOc1ccccc1C(=O)Nc1cccc(C(F)(F)F)c1
CCOc1ccccc1C(=O)Nc1cnccc1C(=O)Nc1cccc(S(=O)(=O)C(F)(F)F)c1
O=C(Nc1cccc(S(=O)(=O)C(F)(F)F)c1)c1ccccc1NC(=O)C1CCCCC1
CCCCC(=O)Nc1ccccc1C(=O)Nc1cccc(C(F)(F)F)c1
CN(C)CCOc1ccccc1C(=O)Nc1ccccc1C(=O)Nc1cccc(C(F)(F)F)c1
COCCNc1ccccc1C(=O)Nc1cccc(C(F)(F)F)c1
O=C(Nc1cccc(C(F)(F)F)c1)c1ccccc1NC(=O)C1CCCC1
O=C(Nc1cccc(Cl)c1)c1ccccc1NC(=O)C1CCCCC1
O=C(Nc1cccc(Br)c1)c1ccccc1NC(=O)C1CCCCC1
O=C(Nc1ccccc1C(=O)Nc1cccc(C(F)(F)F)c1)c1ccccc1
COc1ccccc1C(=O)Nc1ccc(C(=O)Nc2cccc(C(F)(F)F)c2)cc1
COc1cccc(OC)c1C(=O)Nc1ccccc1C(=O)Nc1cccc(C(F)(F)F)c1
CCOc1ccccc1C(=O)Nc1ccccc1C(=O)Nc1cccc(S(=O)(=O)C(F)(F)F)c1
CSc1cccc(NC(=O)c2ccccc2NC(=O)C2CCCCC2)c1
CCOc1ccccc1C(=O)Nc1ccccc1C(=O)Nc1cccc(C(F)(F)F)c1
CCOc1ccccc1S(=O)(=O)Nc1ccccc1C(=O)Nc1cccc(S(=O)(=O)C(F)(F)F)c1
COc1cccc(C(=O)Nc2ccccc2C(=O)Nc2cccc(C(F)(F)F)c2)c1
O=C(Nc1cccc(F)c1)c1ccccc1NC(=O)C1CCCCC1
COc1ccccc1C(=O)Nc1ccccc1C(=O)Nc1cccc(C(F)(F)F)c1
COc1ccccc1C(=O)Nc1ccccc1C(=O)Nc1cccc(SC(F)(F)F)c1
COc1ccccc1C(=O)N(C)c1ccccc1C(=O)Nc1cccc(C(F)(F)F)c1
O=C(NCc1ccco1)c1ccccc1NC(=O)c1ccccc1NC(=O)C1CCCCC1
O=C(Cc1ccccc1)Nc1ccccc1C(=O)Nc1cccc(C(F)(F)F)c1
CCOc1ccccc1-c1nc2c(C(=O)Nc3cccc(S(=O)(=O)C(F)(F)F)c3)cccc2[nH]1
O=C(Nc1ccccc1)c1ccccc1NC(=O)C1CCCCC1
COc1ccccc1C(=O)Nc1cccc(C(=O)Nc2cccc(C(F)(F)F)c2)c1
COc1ccccc1CNc1ccccc1C(=O)Nc1cccc(C(F)(F)F)c1

From PubChem BioAssay AID602262 (National Center for Advancing Translational Sciences (NCATS), 2012)
